Source: PubChem BioAssay AID1233 (SRMLSC, 2008)
Entries with a potency or affinity are not part of this list. The source made the active and inactive calls.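 The calls were made as follows: active = a dose-response curve fit returns a half-maximal inhibitory concentration, extrapolated values included; inactive = the fit returns no such concentration.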

target: HMG-CoA reductase [Enterococcus faecalis] (UniProt Q9FD70); assay: class II HMG-CoA reductase inhibition potency – biochemical, Enterococcus faecalis, confirmation (AID 1233); settings: purified E. faecalis HMGR, NADPH absorbance 340 nm kinetics; series mostly up to 100 µM

| Structure (SMILES) | outcome |
| --- | --- |
| CC1CN(C(=O)c2ccncc2)CC(C)O1 (centres undefined) | inactive |
| COc1ccc(CCNC2=CC(=O)N(c3ccc(F)cc3)C2=O)cc1 | inactive |
| O=C(COC(=O)c1ccc[nH]c1=O)NC1CCCCCC1 | inactive |
| Cc1c(CN2CCc3c([nH]c4ccccc34)C2C2CCCCC2)cnn1C (centres undefined) | inactive |
| CCOC(=O)C(=O)Nc1ccc([N+](=O)[O-])cc1OC | inactive |
| COCc1cc(C)n(CC(=O)OC)c(=O)c1C#N | inactive |
| COC(=O)c1cc(NC(=O)CSc2nnc(N)s2)ccc1Cl | inactive |
| COc1ccc(NC(=O)C2=C(C)NC(=O)NC2c2cccc(OC)c2OC)c(OC)c1 (centres undefined) | inactive |
| O=C1c2ccccc2C(=O)N1CCN1CCCCC1 | inactive |
| Cc1ccc(OCC(O)CN2C(=O)NC(C)(C)C2=O)cc1 (centres undefined) | inactive |
| COc1cc(S(=O)(=O)Nc2ccccc2C)ccc1NC(=O)c1ccncc1 | inactive |
| O=C(Oc1ccccc1O)c1cccc2ccccc12 | inactive |
| CCOC(=O)c1c(C)oc2c1c(C=NCCO)c(O)c1ccccc12 | inactive |
| COc1ccc(/C=N/NC(=O)C(C)Sc2ccccn2)cc1[N+](=O)[O-] (centres undefined) | inactive |
| O=S1(=O)CC=C(CSC(=S)NC2CCS(=O)(=O)C2)C1 (centres undefined) | inactive |
| COc1ccc(NC(=S)NCc2cccn2C)cc1 | inactive |
| N#Cc1nc(COc2ccc(-c3ccccc3)cc2)oc1NCCCN1CCOCC1 | inactive |
| COc1ccccc1-c1c(C(F)(F)F)oc2cc(OC(=O)c3cccc([N+](=O)[O-])c3C)ccc2c1=O | inactive |
| Cc1ccc(C2C(C(=O)c3ccco3)=C(O)C(=O)N2c2nnc(C)s2)cc1 (centres undefined) | inactive |
